From PubChem
CYP2C9 activ = CYP2C9 (human) activation; P11712; recombinant CYP2C9, luciferin-H conversion, luminescence; hits give high values; factor 1 = untreated enzyme, 0 = blocked; activation factor at 5 µM; 1.4% of 96,000 active;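 active = activation factor of 2 or more for CYP2C9 at a 5 µM dose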;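 also: 0 = sulfaphenazole-blocked wells and 1 = vehicle-only wells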
Target sequence (P11712 whole entry, looked up): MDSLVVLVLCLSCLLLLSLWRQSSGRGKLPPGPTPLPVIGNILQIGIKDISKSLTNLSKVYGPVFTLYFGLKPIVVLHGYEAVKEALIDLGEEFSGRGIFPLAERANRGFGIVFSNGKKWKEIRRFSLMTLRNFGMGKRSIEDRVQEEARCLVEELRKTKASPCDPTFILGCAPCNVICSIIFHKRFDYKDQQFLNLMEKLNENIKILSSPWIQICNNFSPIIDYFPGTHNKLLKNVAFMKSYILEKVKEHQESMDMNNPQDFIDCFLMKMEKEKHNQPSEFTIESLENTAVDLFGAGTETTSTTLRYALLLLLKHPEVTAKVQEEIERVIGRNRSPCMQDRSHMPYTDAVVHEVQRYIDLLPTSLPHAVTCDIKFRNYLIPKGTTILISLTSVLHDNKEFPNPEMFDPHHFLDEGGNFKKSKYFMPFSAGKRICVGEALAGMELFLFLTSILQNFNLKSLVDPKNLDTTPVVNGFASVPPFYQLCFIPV
CYP2C9 inhib = inhibitors of human CYP2C9. P11712. CYP2C9 Supersomes, luciferin-H conversion, luminescence. inhibition, % at 5 µM. 20% of 96,000 active;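 active = blocking of liver enzyme CYP2C9 beyond about 50% at 5 µM, limit read from the data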
Cav32 inh = inhibitors of human Cav3.2 T-type calcium channel; 4% of 100,000 active; Cav3.2-expressing cells, Fluo-4 calcium fluorescence FDSS; hits give low values; O95180; AID 449739; B-score at 10 µM;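 active = single-dose well whose peak fluorescence ratio is a statistical outlier from its plate by either plate-standardised score or position-corrected B-score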
CYP2C19 inh = blocks human cytochrome P450 2C19; P33261; CYP2C19 Supersomes, luciferin-H EGE luminescence, 30 min; inhibition, % at 5 µM; 21% of 96,000 active; AID 778;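 active = CYP2C19 inhibition above a set limit at 5 µM in the primary screen, cut at about 50% in these data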;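 also: plate controls were negative control wells for no effect and 2.5 mM tranylcypromine positive control for full effect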
CYP2C19 act = increases human CYP2C19 enzyme activity | AID 1025 | activation factor at 5 µM | recombinant CYP2C19, luciferin-H EGE luminescence; hits give high values; 0 = fully inhibited enzyme, 1 = untreated enzyme | P33261 | 96,000 tested, under 10 active;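 active = activation factor of at least 2 at 5 µM in the primary screen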;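 also: 0 = wells with 2.5 mM tranylcypromine and 1 = vehicle-only wells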
Active calls of the source: *; . = no result shown. Most compounds without a hit are left out; they make up all but 27% or so of the library.

SMILES	CYP2C9 activ	CYP2C9 inhib	Cav32 inh	CYP2C19 inh	CYP2C19 act
O=C(CSc1nnc(-c2ccccc2)o1)Nc1ccccc1F	0.7	29	-1	57*	0.4
CC(=O)Nc1ccc(-n2nnnc2SCC(=O)N2CCN(C(=O)c3ccco3)CC2)cc1	0.9	10	1.2	10	0.9
COC(=O)c1[nH]c2ccc(C)cc2c1NC(=O)CN1CCc2cc(OC)c(OC)cc2C1	0.2	81*	0.81	67*	0.3
COC(=O)c1ccc(CSc2nc(C(F)(F)F)c3c(c2C#N)CCC3)o1	0.9	6	.	78*	0.2
Cc1[nH]c2ccccc2c1C(=O)CN1CCC2(CC1)OCCO2	1.2	-22	-1	33	0.7
C(=N\n1cnnc1)/c1ccc(N2CCOCC2)cc1	0.3	65*	0.49	88*	0.1
CCN(CC)CCCN1C(=O)C(=O)/C(=C(/O)c2ccc3c(c2)CC(C)O3)C1c1cccnc1 (configuration not stated)	1.2	-17	.	-6	1.1
COc1ccc(-c2nnc(CSc3nc4ccccc4c(=O)n3C)o2)cc1OC	0.1	86*	-0.087	80*	0.2
O=C(CSc1nnc(Cc2cc(=O)[nH]c(=O)[nH]2)n1-c1ccccc1)NCC1CCCO1 (configuration not stated)	1	-4	-0.096	-10	1.1
COC(=O)c1c(NC(=O)CCc2ccc(C)o2)sc(C)c1C	1	-4	-0.42	20	0.8
COC(=O)c1ccc(CSc2nnc(NC(=O)C3CCCO3)s2)cc1 (configuration not stated)	0.3	70*	-0.6	32	0.7
CC(C)(C)C(=O)Nc1ccccc1C(=O)Nc1cc(Cl)ccc1Cl	0.4	61*	-1.5	29	0.7
COc1cc2c(cc1OC)C(c1ccc3c(c1)OCO3)C1=C(CC(C)(C)CC1=O)N2 (configuration not stated)	1	-2	.	0	1
COc1ccc(N2C(N)=C(C#N)C(c3cccnc3)C3=C2CC(C)(C)CC3=O)cc1 (configuration not stated)	0.4	56*	.	30	0.7
Cc1ccc(-c2nn3c(C)nnc3c3ccccc23)cc1S(=O)(=O)NC(C)c1ccccc1 (configuration not stated)	0.3	73*	-1.9	50*	0.5
Cn1c(SCC(=O)NC(=O)NCc2ccco2)nnc1C(F)(F)F	0.9	12	.	15	0.9
CC1=C(C#N)C(c2cccnc2)C2=C(CC(C)(C)CC2=O)N1 (configuration not stated)	0.7	29	1.6	24	0.8
CCNC(=O)Nc1cc2nc(C)n(Cc3ccc(Br)cc3)c2nc1C	0.7	30	0.94	80*	0.2
C=CCn1c(SCc2cc(=O)n3ccsc3n2)nc2sc(C)c(C)c2c1=O	0.8	19	1.4	0	1
Nc1c(N)c2ccccc2oc1=O	1	2	0.19	2	1
Cc1ccc(-n2nnnc2SC(C)C(N)=O)c(C)c1 (configuration not stated)	1.2	-19	0.0073	16	0.8
CSc1nc2ccc3nc(NC(=O)C4COc5ccccc5O4)sc3c2s1 (configuration not stated)	0.7	33	-0.64	7	0.9
O=C(COC(=O)CNC(=O)C1CCCCC1)Nc1ccc2ccccc2c1	0.6	36	-0.63	69*	0.3
CCC(C)(C(=O)NC1CCCC1)N(C(=O)c1ccccn1)c1ccc(C)cc1 (configuration not stated)	0.5	50	1.4	26	0.7
CC1CN(C2CCCCC2)c2nc3c(c(=O)[nH]c(=O)n3C)n2C1 (configuration not stated)	0.4	56*	2	7	0.9
SMILES	CYP2C9 activ	CYP2C9 inhib	Cav32 inh	CYP2C19 inh	CYP2C19 act
O=C(Nc1ccccc1)N(CCN1CCOCC1)Cc1cccc(Cl)c1	0.2	84*	.	79*	0.2
O=C(Nc1ccc(Cl)cc1)N(Cc1cccs1)Cc1cccs1	0.6	38	-0.035	23	0.8
COc1ccc(-c2cc(-c3ccc(OC)cc3)c(C#N)c(SC)n2)cc1	.	.	-0.84	.	.
O=C(CCC1=NS(=O)(=O)c2ccccc2N1)NC1CCCCCCC1	0.8	22	0.98	27	0.7
O=C(c1ccc(CS(=O)(=O)Cc2ccc(Cl)cc2)o1)N1CCCC1	0.6	40	-0.85	30	0.7
COc1cccc2c(=O)n(CC(=O)NC3CCCCC3)ccc12	2.2*	-118	0.29	28	0.7
O=C(CSc1nc2ccccc2s1)NCCOc1ccc(Cl)cc1	0.6	40	-6.2*	38	0.6
Cc1ccc(C(C(=O)NCC2CCCO2)N(Cc2ccccc2F)C(=O)Cn2nnc(-c3cccs3)n2)cc1 (configuration not stated)	0.5	52*	-0.82	33	0.7
Cc1cc(C)c2c(n1)nn1c(N3CCN(Cc4ccccc4)CC3)cc(C)nc21	0.6	41	.	17	0.8
CCN(CC)/C(=N/S(=O)(=O)c1ccc(C)cc1)c1ccccc1	0.8	19	1.3	57*	0.4
CCCOc1ccc(OCCOCCN2CCc3ccccc3C2)cc1	0.8	25	-1.1	52*	0.5
Cc1ccc2[nH]c3nc(SCCN4CCOCC4)nnc3c2c1	0.9	10	.	6	0.9
CC(C)(C)NC(=O)CN(C(=O)Cn1nnc(-c2ccc(Cl)cc2)n1)C1CCN(Cc2ccccc2)CC1	.	.	-7.6*	.	.
Cc1ccc(S(=O)(=O)C2(C(=O)N(C)C3CCCCC3)CC2)cc1	0.9	8	0.11	50*	0.5
COc1cccc2cc(C(=O)N3CCN(c4ccc(C)cc4C)CC3)c(=O)oc12	0.8	20	-3	17	0.8
Cn1c(SCC(=O)N2c3ccccc3Sc3ccc(Cl)cc32)nnc1-c1ccco1	.	.	-3.8	.	.
COc1ccc(N2CCn3c2nc2c3c(=O)n(CCc3ccccc3)c(=O)n2C)cc1	0.9	7	.	15	0.8
CC1=C(CC(=O)O)c2cc(F)ccc2/C1=C\c1ccc(S(C)=O)cc1 (configuration not stated)	.	.	-1.6	.	.
c1nc(NCC2CCCO2)c2[nH]cnc2n1 (configuration not stated)	.	.	-0.029	.	.
CCCCCn1c(N)c(-c2nc3ccccc3s2)c2c([N+](=O)[O-])nn(C)c(=O)c21	0.3	70*	-0.74	9	0.9
CCc1ccc(CN2CCN(S(=O)(=O)Cc3ccccc3)CC2)cc1	1	1	-0.83	18	0.8
Cc1ccc2c(c1)C(N1CCCC1=O)CC(c1ccco1)N2 (configuration not stated)	0.7	29	-0.74	78*	0.2
COc1ccc(-c2nnn(CC(=O)c3ccccc3)n2)cc1OC	1.6	-61	0.26	59*	0.4
CCN(CC)Cc1c(O)ccc2c(=O)c(-c3ccc4c(c3)OCCO4)coc12	1	4	-0.45	-4	1
COc1ccccc1COCC(O)CNCC1(N2CCCCC2)CCCCC1 (configuration not stated)	1	5	0.87	1	1
COc1ccc(C2=CC(c3ccc(OC)c(OC)c3)n3nnnc3N2)c(OC)c1 (configuration not stated)	0	97*	0.85	90*	0.1
COc1ccccc1Nc1nc(-c2sc(NC(=O)c3ccco3)nc2C)cs1	0.4	63*	0.95	10	0.9
CCNC(=O)/N=C1/NC(=O)C(C(C)C)O1 (configuration not stated)	1	4	0.24	-6	1.1
COc1ccc2c(c1)C(c1ccc([N+](=O)[O-])cc1)=NNC(c1ccco1)=N2	0.7	26	.	36	0.6
